{
  "source": "the supplement of paper PMC3484114",
  "note": "± gives the standard deviation.",
  "data": [
    {"tested_on": "OVCAR-3-derived ovarian cancer stem-like cells (spheroids)", "assay": "cell growth relative to untreated control; higher = more growth (less inhibition)", "details": "2.29 µM; 96 h", "method_in_brief": "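After trypsin dissociation, OVCAR-3 spheroid-derived stem-like cells were placed in ultra-low attachment 96-well plates at 50,000 cells/mL in stem cell medium and preincubated for 24 h. Treatment at 2.29 uM followed for 96 h at 37°C, 5% CO2, with 4 replicate wells per compound. A 4 h TOX8 resazurin fluorescence read (ex 560/em 590 nm) gave viability, from which percent growth relative to untreated wells was derived after blank subtraction and Grubbs outlier removal.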", "units": {"cell growth": "%"}, "values": [
      {"smiles": "O=C1OC(c2ccccc2)=N/C1=C\\c1ccc(N(CCCl)CCCl)cc1", "cell growth": "64.5 ± 12"},
      {"smiles": "Fc1cccc(F)c1C1SCc2nc3ccccc3n21", "note": "(centres undefined)", "cell growth": "78.4 ± 9.6"},
      {"smiles": "CCOC(=O)[C@H](CC(C)C)NC(=O)C(Cc1ccc(N(CCCl)CCCl)cc1)NC(C)=O", "note": "(some centres undefined)", "cell growth": "73.3 ± 40"},
      {"smiles": "COc1cc([C@H]2c3cc4c(cc3C[C@@H]3COC(=O)[C@H]32)OCO4)cc(OC)c1OC", "cell growth": "39.5 ± 18"},
      {"smiles": "O=[N+]([O-])c1ccc2c(c1)/C(=N/N=C1c3ccccc3Cc3ccccc31)c1cc([N+](=O)[O-])cc([N+](=O)[O-])c1-2", "cell growth": "57.1 ± 34"},
      {"smiles": "COC(=O)C1=C(C(=O)OC)SC2(S1)C(C(=O)OC)=C(C(=O)OC)Sc1c2ssc1=O", "cell growth": "60.2 ± 8.6"},
      {"smiles": "C[C@H]1CCC/C=C/[C@@H]2C[C@H](O)C[C@H]2[C@H](O)/C=C/C(=O)O1", "cell growth": "15 ± 2.5"},
      {"smiles": "CN(C)C(=S)SSC(=S)N(C)C", "cell growth": "103 ± 17"},
      {"smiles": "CCCCCn1cc2c3c(cccc31)C1C=C(C)CN(C)[C@@H]1C2.Cc1ccc(C(=O)OC(C(=O)O)C(OC(=O)c2ccc(C)cc2)C(=O)O)cc1", "note": "(centres undefined)", "cell growth": "78.9 ± 11"},
      {"smiles": "COC(=O)[C@@]12OC[C@]34[C@H]([C@@H](O)[C@@H]1O)[C@@]1(C)CC(=O)C(O)=C(C)[C@@H]1C[C@H]3OC(=O)[C@H](OC(=O)/C=C(\\C)C(C)C)[C@@H]24", "cell growth": "6.1 ± 4.4"},
      {"smiles": "O=C1N[C@H]2[C@H](O)[C@H](O)[C@@H](O)[C@H](O)[C@@H]2c2cc3c(c(O)c21)OCO3", "cell growth": "19.5 ± 2.6"},
      {"smiles": "O=[N+]([O-])[O-].O=[N+]([O-])[O-].O=[N+]([O-])[O-].[Ga+3]", "cell growth": "120 ± 11"},
      {"smiles": "O=c1[nH]c2ccccc2n1C1CCN(CCCC(c2ccc(F)cc2)c2ccc(F)cc2)CC1", "cell growth": "90.6 ± 41"},
      {"smiles": "CC1=CC23C(COC(=O)C24CO4)C(C(=O)O)=CC3C1C.NCc1ccccc1", "note": "(centres undefined)", "cell growth": "74.5 ± 29"},
      {"smiles": "O=C([CH-]C(=O)C(F)(F)F)c1ccccc1.O=C([CH-]C(=O)C(F)(F)F)c1ccccc1.O=C([CH-]C(=O)C(F)(F)F)c1ccccc1.O=C([CH-]C(=O)C(F)(F)F)c1ccccc1.[Eu+3].c1ccncc1", "cell growth": "104 ± 18"},
      {"smiles": "Cc1cc(N(CCOS(C)(=O)=O)CCOS(C)(=O)=O)ccc1C=Nc1ccc(-c2csc(-c3ccccc3)n2)c(Cl)c1", "cell growth": "97.7 ± 47"},
      {"smiles": "[Cl][Cd][Cl]", "cell growth": "87.6 ± 51"},
      {"smiles": "CC[PH+](CC)CC.[Cl][Au]", "cell growth": "103 ± 27"},
      {"smiles": "C[C@@H]1C[C@H]2CC[C@H](O2)[C@H](C)C(=O)O[C@@H](C)C[C@@H]2CC[C@@H](O2)[C@@H](C)C(=O)O[C@H](C)C[C@H]2CC[C@H](O2)[C@H](C)C(=O)O[C@@H](C)C[C@@H]2CC[C@@H](O2)[C@@H](C)C(=O)O1", "cell growth": "31.3 ± 6"}
    ]}
  ]
}
